The values below come from PubChem BioAssay (EPA / NIEHS).

The structures appear in SMILES notation. Values joined by “and” are separate entries in the source; they are usually repeats but may differ in a detail not shown here. Equal entries are not always repeated. Records with an inconclusive call do not appear. Some structures have more than one record in an assay (separate samples or runs), and their calls can disagree. Active and inactive are the calls of the source. The calls were made as follows: active = hit-call score of the fitted dose curve at least 0.9, where 1 is the maximum; inconclusive = response in the unintended direction; inactive = score below 0.9.

For test [1], the target named is Peroxisome proliferator-activated receptor gamma (Homo sapiens) (UniProt P37231). In words: NVS_NR_hPPARg: NovaScreen (NVS) Nuclear Receptor Binding Assay for human Peroxisome Proliferator-activated Receptor gamma (PPARg) (AID 2283370). An outline of the steps: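 Cell-free binding to extracted PPARg protein, read by fluorescence polarization 2 h after dosing; loss of signal relative to DMSO baseline marks displacement. Primary screen in duplicate at 25 uM, actives retested in concentration series.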
Sequence of Peroxisome proliferator-activated receptor gamma (Homo sapiens) (P37231 whole entry, looked up): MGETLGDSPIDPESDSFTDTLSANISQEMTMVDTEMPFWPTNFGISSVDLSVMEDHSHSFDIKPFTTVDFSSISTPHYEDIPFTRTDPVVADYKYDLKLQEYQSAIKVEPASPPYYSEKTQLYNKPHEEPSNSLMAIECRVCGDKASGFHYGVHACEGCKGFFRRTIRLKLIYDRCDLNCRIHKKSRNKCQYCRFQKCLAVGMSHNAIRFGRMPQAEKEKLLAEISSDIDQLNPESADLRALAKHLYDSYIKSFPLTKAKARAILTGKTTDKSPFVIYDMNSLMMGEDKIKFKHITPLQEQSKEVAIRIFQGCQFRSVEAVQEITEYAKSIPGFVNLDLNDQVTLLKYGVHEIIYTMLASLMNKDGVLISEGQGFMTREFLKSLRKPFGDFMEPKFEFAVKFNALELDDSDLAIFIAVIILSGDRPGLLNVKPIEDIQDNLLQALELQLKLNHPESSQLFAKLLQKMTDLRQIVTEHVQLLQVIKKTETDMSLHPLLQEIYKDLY

In test [2] the target is human Thyroid Receptor Alpha (TRa), THRA (gene 7067) (UniProt P10827). Nature of the test: NVS_NR_hTRa_Antagonist: NovaScreen (NVS) Nuclear Receptor Binding Assay for human Thyroid Receptor Alpha Antagonism (TRa) (AID 2283362). The gist of the method: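 Cell-free binding assay on extracted receptor protein, read 1 h after chemical dosing by AlphaLISA chemiluminescence; loss of signal relative to DMSO baseline marks antagonism. Primary screen ran in duplicate at 25 uM, with concentration series for actives.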
Sequence of human Thyroid Receptor Alpha (TRa), THRA (gene 7067) (P10827 whole entry, looked up): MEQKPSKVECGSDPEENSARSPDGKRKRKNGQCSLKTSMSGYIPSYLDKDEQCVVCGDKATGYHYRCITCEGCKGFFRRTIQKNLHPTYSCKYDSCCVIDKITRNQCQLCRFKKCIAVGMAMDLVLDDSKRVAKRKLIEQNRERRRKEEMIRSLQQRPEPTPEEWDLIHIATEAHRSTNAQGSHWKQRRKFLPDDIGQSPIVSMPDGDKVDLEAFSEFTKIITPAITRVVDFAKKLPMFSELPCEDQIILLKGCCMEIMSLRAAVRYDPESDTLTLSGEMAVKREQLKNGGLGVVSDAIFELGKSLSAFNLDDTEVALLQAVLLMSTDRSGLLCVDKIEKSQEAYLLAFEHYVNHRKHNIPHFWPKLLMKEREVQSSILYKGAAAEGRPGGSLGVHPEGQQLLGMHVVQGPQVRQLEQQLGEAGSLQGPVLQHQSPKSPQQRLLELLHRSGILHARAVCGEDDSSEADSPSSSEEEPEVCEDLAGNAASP

For test [3], the target named is Glucocorticoid receptor (Homo sapiens) (UniProt P04150). Nature of the test: NVS_NR_hGR: NovaScreen (NVS) Nuclear Receptor Binding Assay for human Glucocorticoid Receptor (GR) (AID 2283363). An outline of the steps:
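Single-readout cell-free binding: radioligand plus extracted receptor, 16-hour dosing, filter radiodetection; 25 uM duplicate primary, concentration series secondary.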

For test [4], the target named is rat Androgen Receptor (AR), Ar (gene 24208) (UniProt P15207). Nature of the test: NVS_NR_rAR: NovaScreen (NVS) Nuclear Receptor Binding Assay for rat Androgen Receptor (AR) (AID 2283366). The gist of the method:
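Actives from a duplicate single-concentration (25 uM) primary run went on to concentration series. Displacement of radioligand was counted by filtration and scintillation, 18 h post-dose, using prostate extracts from testosterone-pretreated rats, with DMSO as baseline.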

The target in test [5] is Nuclear receptor subfamily 1 group I member 2 (Homo sapiens) (UniProt O75469). In words: NVS_NR_hPXR: NovaScreen (NVS) Nuclear Receptor Binding Assay for human Pregnane X Receptor (PXR) (AID 2283365).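 Also: a drop in FRET signal versus DMSO baseline means the compound binds.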 The gist of the method:
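Cell-free binding assay with extracted human PXR protein, read by TR-FRET 2 h after dosing; loss of signal relative to DMSO baseline indicates binding. Primary screen at 25 uM in duplicate, actives retested in concentration series.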

Test [6] has as its system rat Norepinephrine Transporter (NET), gene 83511. In words: NVS_TR_rNET: NovaScreen (NVS) Transporter Assay for rat Norepinephrine Transporter (NET) (AID 2283373). An outline of the steps: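 Competitive radioligand displacement at the rat NET using forebrain membrane preparations, 1 h incubation, filter-based scintillation readout. Primary testing in duplicate at a single 25 uM concentration; confirmed actives retested across concentrations.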

Test [7] concerns the target Retinoic acid receptor alpha (Homo sapiens) (UniProt P10276). Nature of the test: NVS_NR_hRARa_Agonist: NovaScreen (NVS) Nuclear Receptor Binding Assay for human Retinoic Acid Alpha Receptor Agonism (RAR) (AID 2283361). The gist of the method: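 Compounds screened at 25 uM, duplicate, then in concentration series if active. Detection: TR-FRET gain of signal versus DMSO after 2 h with cell-free extracted RARα.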

In test [8] the target is guinea pig Sigma Receptor, Non-selective Binding, SIGMAR1 (gene 100135589) (UniProt Q60492). Nature of the test: NVS_OR_gSIGMA_NonSelective: NovaScreen (NVS) Nuclear Receptor Binding Assay for guinea pig Sigma Receptor, Non-selective Binding (AID 2283367). The method, then: NVS_OR_gSIGMA_NonSelective is a biochemical, single-readout assay that uses extracted gene-proteins from Guinea pig brain membranes in a tissue-based cell-free assay. Measurements were taken 1 hour after chemical dosing in a 48-well plate.NVS_OR_gSIGMA_NonSelective is one of one assay component(s) measured or calculated from the NVS_OR_gSIGMA_NonSelective assay. It is designed to make measurements of radioligand binding, a form of binding reporter, as detected with scintillation counting signals by Filter-based radiodetection technology.Data from the assay component NVS_OR_gSIGMA_NonSelective was analyzed into 1 assay endpoint. This assay endpoint, NVS_OR_gSIGMA_NonSelective, was analyzed in the positive analysis fitting direction relative to DMSO as the negative control and baseline of activity. Using a type of binding reporter, loss-of-signal activity can be used to understand changes in the binding as they relate to the gene Sigmar1. Furthermore, this assay endpoint can be referred to as a primary readout, because the performed assay has only produced 1 assay endpoint. To generalize the intended target to other relatable targets, this assay endpoint is annotated to the misc protein intended target family, where the subfamily is chaperone.
Sequence of guinea pig Sigma Receptor, Non-selective Binding, SIGMAR1 (gene 100135589) (Q60492 whole entry, looked up): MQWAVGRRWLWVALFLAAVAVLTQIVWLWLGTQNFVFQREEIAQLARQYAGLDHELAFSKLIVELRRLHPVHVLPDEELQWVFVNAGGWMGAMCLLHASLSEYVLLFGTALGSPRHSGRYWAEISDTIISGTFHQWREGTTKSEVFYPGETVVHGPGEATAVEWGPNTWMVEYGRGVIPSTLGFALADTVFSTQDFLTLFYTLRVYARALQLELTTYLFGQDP
Binding assays used specific radioligands (tritiated, iodinated) with non-radioactive competitive displacement ligands in agonist or antagonist protocols (as indicated) and various reference compounds and inhibitors to titrate specific binding to receptors and transporters. Most enzyme assays (CYPs, kinases, phosphatases, proteases, HDACs) used recombinant protein and specific substrates (fluorescence mostly, some colorimetric and radioactive) and inhibitors, followed by a biochemical separation of substrate and product. All assays for the biochemical HTS were initially run in duplicate at a single concentration (10 uM for CYP450 assays and 25 uM for all others). […] Each assay was run with positive and negative controls, and concurrent controls on every plate. The follow-up (secondary) screen tested active chemical-pairs in concentration series, as well as a few additional assays not tested in the primary screen, some selected negative inactives, and several cases re-run in the concentration series for confirmatory purposes.

The target in test [9] is human Adenosine Transporter (Adot), SLC29A1 (gene 2030) (UniProt Q99808). In words: NVS_TR_hAdoT: NovaScreen (NVS) Transporter Assay for human Adenosine Transporter (Adot) (AID 2283368). How it is done:
NVS_TR_hAdoT is a biochemical, single-readout assay that uses extracted gene-proteins from U937 in a cell-free assay. Measurements were taken 1 hour after chemical dosing in a 96-well plate.NVS_TR_hAdoT is one of one assay component(s) measured or calculated from the NVS_TR_hAdoT assay. It is designed to make measurements of radioligand binding, a form of binding reporter, as detected with scintillation counting signals by Filter-based radiodetection technology.Data from the assay component NVS_TR_hAdoT was analyzed into 1 assay endpoint. This assay endpoint, NVS_TR_hAdoT, was analyzed in the positive analysis fitting direction relative to DMSO as the negative control and baseline of activity. Using a type of binding reporter, loss-of-signal activity can be used to understand changes in the binding as they relate to the gene SLC29A1. Furthermore, this assay endpoint can be referred to as a primary readout, because the performed assay has only produced 1 assay endpoint. To generalize the intended target to other relatable targets, this assay endpoint is annotated to the transporter intended target family, where the subfamily is nucleoside transporter.
Binding assays used specific radioligands (tritiated, iodinated) with non-radioactive competitive displacement ligands in agonist or antagonist protocols (as indicated) and various reference compounds and inhibitors to titrate specific binding to receptors and transporters. Most enzyme assays (CYPs, kinases, phosphatases, proteases, HDACs) used recombinant protein and specific substrates (fluorescence mostly, some colorimetric and radioactive) and inhibitors, followed by a biochemical separation of substrate and product. All assays for the biochemical HTS were initially run in duplicate at a single concentration (10 uM for CYP450 assays and 25 uM for all others). Assay-chemical combinations meeting a pre-defined threshold (e.g., 30% inhibition and other criteria defined below) were then run in singleton concentration-response format with maximum concentration of 20 uM for CYPs and 50 uM for all others. Each assay was run with positive and negative controls, and concurrent controls on every plate. The follow-up (secondary) screen tested active chemical-pairs in concentration series, as well as a few additional assays not tested in the primary screen, some selected negative inactives, and several cases re-run in the concentration series for confirmatory purposes.

The target of test [10] is human Serotonin Transporter (SERT), SLC6A4 (gene 6532) (UniProt P31645). Nature of the test: NVS_TR_hSERT: NovaScreen (NVS) Transporter Assay for human Serotonin Transporter (SERT) (AID 2283372). An outline of the steps:
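Human platelet membrane preparation; displacement of radioligand from serotonin transporter measured after 1 h by filtration and scintillation counting. Single 25 uM duplicate screen, then concentration series for actives, with DMSO as negative baseline.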

Sequence of Nuclear receptor subfamily 1 group I member 2 (Homo sapiens) (O75469 whole entry, looked up): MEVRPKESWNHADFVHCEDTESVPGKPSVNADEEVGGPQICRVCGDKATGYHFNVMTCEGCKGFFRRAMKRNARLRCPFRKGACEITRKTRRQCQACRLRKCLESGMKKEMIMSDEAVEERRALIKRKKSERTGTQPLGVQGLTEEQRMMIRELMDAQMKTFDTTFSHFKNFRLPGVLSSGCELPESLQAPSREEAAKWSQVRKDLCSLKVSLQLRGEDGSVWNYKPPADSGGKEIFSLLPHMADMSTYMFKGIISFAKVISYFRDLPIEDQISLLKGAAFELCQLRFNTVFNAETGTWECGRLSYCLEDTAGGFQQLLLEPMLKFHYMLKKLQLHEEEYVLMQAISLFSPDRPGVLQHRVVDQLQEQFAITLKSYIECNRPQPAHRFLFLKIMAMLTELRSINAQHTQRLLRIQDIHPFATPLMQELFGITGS
Sequence of Glucocorticoid receptor (Homo sapiens) (P04150 whole entry, looked up): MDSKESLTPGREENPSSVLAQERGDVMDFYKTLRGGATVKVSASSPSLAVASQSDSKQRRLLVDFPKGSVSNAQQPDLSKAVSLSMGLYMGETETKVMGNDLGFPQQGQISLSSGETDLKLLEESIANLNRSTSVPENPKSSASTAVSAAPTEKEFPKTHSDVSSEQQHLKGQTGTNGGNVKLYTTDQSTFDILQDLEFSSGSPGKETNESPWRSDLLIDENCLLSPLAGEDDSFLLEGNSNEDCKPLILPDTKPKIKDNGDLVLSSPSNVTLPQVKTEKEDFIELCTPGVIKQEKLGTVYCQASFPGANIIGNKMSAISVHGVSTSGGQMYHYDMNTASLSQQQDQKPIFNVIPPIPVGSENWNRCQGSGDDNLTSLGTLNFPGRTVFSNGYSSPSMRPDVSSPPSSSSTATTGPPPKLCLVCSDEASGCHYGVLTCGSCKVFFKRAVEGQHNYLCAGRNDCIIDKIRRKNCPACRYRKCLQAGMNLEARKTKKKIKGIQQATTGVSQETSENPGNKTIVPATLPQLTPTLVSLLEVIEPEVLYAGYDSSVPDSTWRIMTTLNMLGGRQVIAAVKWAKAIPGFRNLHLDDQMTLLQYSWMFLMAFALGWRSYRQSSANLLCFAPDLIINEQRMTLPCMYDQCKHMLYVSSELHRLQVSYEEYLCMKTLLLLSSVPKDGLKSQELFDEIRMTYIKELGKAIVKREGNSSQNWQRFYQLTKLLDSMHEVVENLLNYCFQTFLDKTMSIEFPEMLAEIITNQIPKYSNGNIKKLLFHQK
Sequence of rat Androgen Receptor (AR), Ar (gene 24208) (P15207 whole entry, looked up): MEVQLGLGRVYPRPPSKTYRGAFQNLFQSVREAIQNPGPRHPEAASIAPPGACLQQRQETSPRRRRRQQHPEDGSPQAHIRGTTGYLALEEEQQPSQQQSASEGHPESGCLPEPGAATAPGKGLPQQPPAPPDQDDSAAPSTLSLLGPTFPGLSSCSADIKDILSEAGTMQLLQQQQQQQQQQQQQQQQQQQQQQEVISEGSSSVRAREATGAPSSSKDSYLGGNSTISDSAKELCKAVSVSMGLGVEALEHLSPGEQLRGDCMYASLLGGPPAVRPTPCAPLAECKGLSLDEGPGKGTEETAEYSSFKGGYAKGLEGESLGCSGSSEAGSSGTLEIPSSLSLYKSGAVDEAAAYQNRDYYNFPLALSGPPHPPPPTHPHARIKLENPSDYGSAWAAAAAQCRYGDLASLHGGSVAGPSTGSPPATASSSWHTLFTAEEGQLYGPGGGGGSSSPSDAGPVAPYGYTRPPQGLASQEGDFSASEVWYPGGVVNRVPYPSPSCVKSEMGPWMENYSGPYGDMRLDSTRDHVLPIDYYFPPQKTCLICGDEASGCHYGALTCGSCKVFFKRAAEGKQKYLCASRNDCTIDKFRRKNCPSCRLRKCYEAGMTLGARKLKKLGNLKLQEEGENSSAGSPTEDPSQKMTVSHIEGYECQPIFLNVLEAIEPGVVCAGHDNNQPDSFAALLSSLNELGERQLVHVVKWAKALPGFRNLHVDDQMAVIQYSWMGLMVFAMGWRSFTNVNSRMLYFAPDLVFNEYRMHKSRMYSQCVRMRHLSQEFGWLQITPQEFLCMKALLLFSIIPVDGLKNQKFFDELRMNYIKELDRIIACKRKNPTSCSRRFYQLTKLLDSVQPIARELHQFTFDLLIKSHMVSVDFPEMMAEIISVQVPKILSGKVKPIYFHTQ
Sequence of human Adenosine Transporter (Adot), SLC29A1 (gene 2030) (Q99808 whole entry, looked up): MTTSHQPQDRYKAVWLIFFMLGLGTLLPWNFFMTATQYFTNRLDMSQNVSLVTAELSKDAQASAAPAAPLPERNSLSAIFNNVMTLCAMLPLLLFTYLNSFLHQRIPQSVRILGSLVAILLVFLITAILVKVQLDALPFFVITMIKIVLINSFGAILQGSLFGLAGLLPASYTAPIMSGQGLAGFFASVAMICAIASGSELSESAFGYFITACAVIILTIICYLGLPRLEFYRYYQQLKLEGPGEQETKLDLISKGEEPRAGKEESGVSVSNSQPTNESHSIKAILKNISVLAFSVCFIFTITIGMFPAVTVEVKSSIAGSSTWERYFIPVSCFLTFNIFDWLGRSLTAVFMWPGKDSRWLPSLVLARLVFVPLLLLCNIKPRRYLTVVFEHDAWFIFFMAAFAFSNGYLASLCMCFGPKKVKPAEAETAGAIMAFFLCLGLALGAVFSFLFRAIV
Sequence of Retinoic acid receptor alpha (Homo sapiens) (P10276 whole entry, looked up): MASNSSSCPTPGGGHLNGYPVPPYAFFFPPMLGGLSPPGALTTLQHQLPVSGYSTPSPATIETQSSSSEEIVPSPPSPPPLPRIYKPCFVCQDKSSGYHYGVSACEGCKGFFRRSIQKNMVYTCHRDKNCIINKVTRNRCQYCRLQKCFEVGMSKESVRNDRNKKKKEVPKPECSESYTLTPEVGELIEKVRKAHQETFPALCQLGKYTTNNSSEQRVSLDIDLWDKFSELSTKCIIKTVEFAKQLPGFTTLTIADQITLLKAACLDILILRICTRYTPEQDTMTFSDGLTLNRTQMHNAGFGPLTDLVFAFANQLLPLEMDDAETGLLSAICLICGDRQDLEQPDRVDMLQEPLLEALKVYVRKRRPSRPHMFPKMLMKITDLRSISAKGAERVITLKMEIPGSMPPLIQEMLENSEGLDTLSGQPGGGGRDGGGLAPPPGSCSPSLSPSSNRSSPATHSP
Sequence of human Serotonin Transporter (SERT), SLC6A4 (gene 6532) (P31645 whole entry, looked up): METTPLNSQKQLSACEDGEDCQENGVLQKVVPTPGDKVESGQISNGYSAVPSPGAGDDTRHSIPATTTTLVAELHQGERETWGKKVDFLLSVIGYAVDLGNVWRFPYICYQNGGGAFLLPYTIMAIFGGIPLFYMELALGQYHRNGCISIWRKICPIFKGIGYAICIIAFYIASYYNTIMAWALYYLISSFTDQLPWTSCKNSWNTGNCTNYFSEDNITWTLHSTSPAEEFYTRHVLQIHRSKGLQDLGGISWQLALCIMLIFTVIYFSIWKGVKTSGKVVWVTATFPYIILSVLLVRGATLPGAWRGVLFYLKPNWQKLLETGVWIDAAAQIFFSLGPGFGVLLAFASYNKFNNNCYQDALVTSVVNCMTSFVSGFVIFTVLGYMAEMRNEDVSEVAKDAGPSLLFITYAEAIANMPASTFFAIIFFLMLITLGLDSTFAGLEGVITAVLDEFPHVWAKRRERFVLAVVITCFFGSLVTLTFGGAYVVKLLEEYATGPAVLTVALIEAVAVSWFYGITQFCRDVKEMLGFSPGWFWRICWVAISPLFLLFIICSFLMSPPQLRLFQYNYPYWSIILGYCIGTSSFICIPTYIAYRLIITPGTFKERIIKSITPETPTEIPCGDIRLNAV

Turning to `c1ccc(Nc2ccccc2)cc1`, in [1], the compound was classed as inactive.
For the compound `CCCN(CCC)C(=O)SCC`, the compound was classed as inactive in test [2], in test [4] and in test [1]. Also, the concentration at half-maximal activity (AC50) in [3] is 7.09 µM (active).
With `CSC(=O)c1cccc2nnsc12`, the compound was called inactive in test [3].
Take `CCCN(CCC)c1c([N+](=O)[O-])cc(C(F)(F)F)c(N)c1[N+](=O)[O-]`: in test [1], the outcome was inactive.
With `C#CCOC(=O)[C@@H](C)Oc1ccc(Oc2ncc(Cl)cc2F)cc1`, in test [1], the compound was classed as inactive.
Take `N#CSCSc1nc2ccccc2s1`: the outcome in test [1] was inactive.
As to `CC(C)CCCCCCc1ccc(O)cc1`, in [3], the concentration at half-maximal activity (AC50) is 7.09 µM (active) and 16.2 µM (active) and 15.9 µM (active). Moreover, the result in [1] was inactive.
Consider `COCCO`, for which the AC50 in test [5] is 3.84 µM (active).
In the case of `CCOC(=O)COc1cc(-n2ncc(C(F)(F)F)c(C)c2=O)c(F)cc1Cl`, in [1], the result was inactive.
Regarding `Oc1ccc(C(c2ccc(O)cc2)C(Cl)(Cl)Cl)cc1`, the compound was classed as inactive in test [2], in test [1] and in test [6]. Also, the AC50 in [3] was 1.01 µM (active).
Regarding `COC(=O)CSc1cc(N=c2sc(=O)n3n2CCCC3)c(F)cc1Cl`, the outcome in test [4] was inactive.
Regarding `C[C@]12C[C@H](O)[C@H]3[C@@H](CCC4=CC(=O)CC[C@@]43C)[C@@H]1CC[C@@H]2C(=O)CO`, the call in test [7] and in test [5] was inactive. Also, the AC50 in test [8] is 25 µM (active).
On to `CCCCOCCOCCOCc1cc2c(cc1CCC)OCO2`, for which the result in test [4] and in [1] was inactive.
For `CCOC(=O)[C@H](C)Oc1ccc(Oc2nc3ccc(Cl)cc3o2)cc1`, the compound was classed as inactive in [1].
For `CCC(C)OC(=O)N1CCCCC1CCO` (stereo not given), the AC50 in test [8] is 31.1 µM (active). For the same compound, the compound was called inactive in test [1].
With `C[C@]12CC[C@@H]3c4ccc(O)cc4C[C@@H](CCCCCCCCCS(=O)CCCC(F)(F)C(F)(F)F)[C@H]3[C@@H]1CC[C@@H]2O` (stereo not given in full), the AC50 in test [3] is 13.1 µM (active); in test [9], 9.12 µM (active). For the same compound, the outcome in test [3], in [5], in test [4] and in test [1] was inactive.
With `C=CCOC(Cn1ccnc1)c1ccc(Cl)cc1Cl` (stereo not given), the values for the concentration at half-maximal activity (AC50) in [3], in test [8] and in [6] were 15.4 µM (active), 4.62 µM (active) and 11.9 µM (active), respectively. For the same compound, the call in [1] was inactive.
With `CCCCC(CC)COC(=O)c1ccccc1C(=O)O` (stereo not given), the outcome in test [2] was inactive. Also, the concentration at half-maximal activity (AC50) in test [3] was 7.38 µM (active).
As for `CCCOC(=O)NCCCN(C)C`, the AC50 in [8] was 11.3 µM (active).
For `CCOC(=O)C(C)Oc1ccc(Oc2nc3ccc(Cl)cc3o2)cc1` (stereo not given), the compound was classed as inactive in test [1].
For the compound `COc1c(Cl)ccc(Cl)c1C(=O)O`, the compound was classed as inactive in test [10].
Consider `CC(=O)[C@H]1CC[C@H]2[C@@H]3CCC4=CC(=O)CC[C@]4(C)[C@H]3CC[C@]12C`, for which the half-maximal activity concentration (AC50) in test [8] is 1.16 µM (active); in test [9] it was 6.22 µM (active); in test [1], 4.07 µM (active). In addition, the outcome in [1] was inactive.
